Sampled rows, rich in hits. Any-hit rate of the full collection: about 1.8%.
LYPLA1 inh – LYPLA1 inhibitors, primary screen, counter-screen for PME1 inhibitor project, biochemical, fluorescence polarization, FP-Rh probe ABPP; recombinant LYPLA1; inhibition, % at 5.9 µM; actives 0.16% (n = 320,000);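 active means inhibition above the mean of all tested compounds plus 3 SD, set per campaign, cut at about 14% in these data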;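 further: inhibitors block serine hydrolase probe labeling of LYPLA1 so polarization falls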
Target sequence (O75608 whole entry, looked up): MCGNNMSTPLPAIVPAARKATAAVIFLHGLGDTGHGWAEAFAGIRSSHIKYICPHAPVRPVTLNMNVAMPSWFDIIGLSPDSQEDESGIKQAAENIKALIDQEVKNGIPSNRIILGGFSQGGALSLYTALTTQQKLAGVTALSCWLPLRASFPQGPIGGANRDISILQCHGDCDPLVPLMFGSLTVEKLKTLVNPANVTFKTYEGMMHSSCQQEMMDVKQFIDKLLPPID
Fam108B inh – mouse Fam108B serine hydrolase inhibitors, primary screen, counter-screen for RBBP9 inhibitor project, biochemical, fluorescence polarization. inhibition, % at 9.51 µM. AID 1947, 2009. actives 0.33% (n = 300,000). recombinant Fam108B, FP-Rh probe fluorescence polarization;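 active means inhibition above the screen mean inhibition plus 3 SD, computed separately per campaign, cut at about 18% in these data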;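 further: inhibitors lower polarization as less probe binds the enzyme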
PME-1 inh – PME-1 inhibitors via competitive probe labeling, primary screen, biochemical, fluorescence polarization, FP-Rh probe, HTS | Protein phosphatase methylesterase 1 (Homo sapiens), Q9Y570 | recombinant PME-1 | inhibition, % at 5.9 µM | actives 0.53% (n = 320,000);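 active means inhibition above the campaign mean of all compounds plus 3 SD, cut at about 26% in these data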;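 further: competitive labeling of PME-1 active site by serine hydrolase directed probe; inhibitors block probe labeling so polarization falls and inhibition rises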
GSTO1 counter – inhibitors of recombinant GSTO1, primary screen, counter-screen for RBBP9 inhibitor project, biochemical, fluorescence polarization. Glutathione S-transferase omega-1 (Homo sapiens), P78417. activity-based probe fluorescence polarization. inhibition, % at 5.96 µM. actives 1.1% (n = 300,000);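 active means inhibition above the campaign mean inhibition plus 3 SD, cut at about 35% in these data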
Target sequence (P78417 whole entry, looked up): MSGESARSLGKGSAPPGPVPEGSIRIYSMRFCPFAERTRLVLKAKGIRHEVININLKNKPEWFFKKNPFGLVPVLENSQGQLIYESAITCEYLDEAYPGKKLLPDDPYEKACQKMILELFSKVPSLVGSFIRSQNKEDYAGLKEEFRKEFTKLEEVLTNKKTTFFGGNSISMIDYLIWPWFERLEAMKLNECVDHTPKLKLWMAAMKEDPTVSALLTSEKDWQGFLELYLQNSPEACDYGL
LYPLA2 inh – LYPLA2 inhibitors, primary screen, counter-screen for PME1 inhibitor project, biochemical, fluorescence polarization, FP-Rh probe ABPP; Acyl-protein thioesterase 2 (Homo sapiens), O95372; recombinant LYPLA2; inhibition, % at 5.9 µM; actives 0.38% (n = 320,000); AID 2177, 2009;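 active means inhibition above the screen-wide mean plus 3 SD, limit set per campaign, cut at about 26% in these data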
Target sequence (O95372 whole entry, looked up): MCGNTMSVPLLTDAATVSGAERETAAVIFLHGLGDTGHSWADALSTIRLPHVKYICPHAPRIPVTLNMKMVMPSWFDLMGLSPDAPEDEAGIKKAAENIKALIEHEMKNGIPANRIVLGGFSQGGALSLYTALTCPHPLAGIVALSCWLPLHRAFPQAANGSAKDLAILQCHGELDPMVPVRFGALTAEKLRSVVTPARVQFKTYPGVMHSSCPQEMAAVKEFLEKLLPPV
PAD4 FP inh – human PAD4 inhibitors, primary screen, biochemical, fluorescence polarization, 1536-well format | recombinant PAD4, RCA probe fluorescence polarization | inhibition, % at 6.36 µM | actives 0.41% (n = 330,000);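 active means percent inhibition above a cutoff equal to the mean of all tested compounds plus 3 SD, cut at about 15% in these data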
LYPLA2 conf – LYPLA2 inhibitors, retest, confirmation, counter-screen for PME1 inhibitor project, biochemical, fluorescence polarization, FP-Rh probe ABPP; shares compounds with LYPLA2 inh; recombinant LYPLA2; inhibition, % at 5.9 µM; actives 72% (n = 1,100);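 active means mean inhibition across replicates above the hit cutoff set in the primary screen, cut at about 26% in these data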;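 further: blocked labeling of the enzyme by serine hydrolase FP-Rh probe lowers polarization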
LYPLA2 gel ABPP – LYPLA2 inhibitors in proteome, late-stage follow-up, gel-based competitive ABPP, fluorescence, assay provider; rhLYPLA2 in mouse brain proteome, gel ABPP FP-Rh; shares compounds with LYPLA2 inh; AID 652029, 2013; actives 30% (n = 150); inhibition, % at 20 µM;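 active means inhibition of LYPLA2 enzyme probe labeling above about 50%, limit read from the data; inactive means inhibition below that limit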;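 further: loss of FP-Rh probe labeling of the LYPLA2 gel band measured as band density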
PAD4 FP conf – human PAD4 inhibitors, confirmation, biochemical, fluorescence polarization; shares compounds with PAD4 FP inh; recombinant PAD4, RCA probe fluorescence polarization; inhibition, % at 6.36 µM; actives 28% (n = 1,200); AID 488796, 2010;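 active means mean inhibition across replicates above the hit cutoff set by the earlier primary screen, cut at about 15% in these data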;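 further: inhibitors block active-site labeling by the probe so polarization falls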
Of the large screens only hits and unclear results are named; the others gave an inactive call (follow-up assays come after a bar, where shown).

COc1ccccc1C(C)NC(=O)Cc1ccc(S(=O)(=O)N2CCOCC2)s1 (centres undefined)	none
CC(=O)c1ccc(OCc2cc(C(=O)NC(C)c3cnn(C)c3)no2)cc1 (centres undefined)	LYPLA2 inh 30 | LYPLA2 conf inactive
COc1ccc(-c2n[nH]c(C)c2-c2cc(OC)ccc2O)cc1	none
CCOc1ncccc1C(=O)OCC(=O)Nc1cc(S(=O)(=O)N2CCOCC2)ccc1C	none
O=C(CNc1cccc2ccccc12)N/N=C/c1ccccn1	none
Cc1ccc(C)c(N2C(=O)c3ccc(C(=O)OCC(=O)c4c(N)n(C)c(=O)n(C)c4=O)cc3C2=O)c1	LYPLA2 inh 26.3 | LYPLA2 conf 44.1
CN1CC(=O)N2Cc3[nH]c4ccccc4c3C[C@H]2C1=O	none
O=C1c2ccc(Oc3ccc([N+](=O)[O-])cc3)cc2C(=O)N1CCCO	LYPLA2 inh 46 | LYPLA2 conf 50
COC(=O)c1c(NC(=O)COC(=O)C2CCC2)sc(C)c1C	none
Oc1ccccc1N=N/C(=N/Nc1ccccc1O)c1ccccc1	none
COc1cccc(-c2ccc(NC(=O)C3CCCN(Cc4cnc(N(C)C)s4)C3)cc2)c1 (centres undefined)	LYPLA2 inh 27.8 | LYPLA2 conf inactive
COc1cccc(-c2cc(C(=O)Nc3c(C)nn(Cc4ccccc4)c3C)no2)c1	LYPLA2 inh 56.3 | LYPLA2 conf 45.4
CCOC(=O)c1ccccc1NC(=O)c1ccccc1SC	none
CCCc1c(C(=O)Nc2cc(C)on2)cnn1-c1ccccc1	none
COc1cc(O)ccc1/C=N/NC(=O)c1ccc([N+](=O)[O-])cc1	none
O=C1C2CCCCN2C(=O)N1CCCCN1CCN(c2ccc([N+](=O)[O-])cc2)CC1 (centres undefined)	LYPLA2 inh 30.9 | LYPLA2 conf inactive
COc1ccc(NC(=S)N2CCN(c3ccc([N+](=O)[O-])cc3)CC2)cc1OC	LYPLA2 inh 36 | LYPLA2 conf 29
O=Cc1ccccc1-n1cccn1	none
COc1cc(C2Nc3ccc4ncccc4c3C3=C2C(=O)CCC3)cc(OC)c1O (centres undefined)	none
Cc1nn(C)c(C)c1CN(C)C(=O)c1cc2n(n1)C(C(F)(F)F)CC(c1cccs1)N2 (centres undefined)	LYPLA2 inh 26 | LYPLA2 conf inactive
CC(C)(C)OC(=O)C[C@@H]1C/C=C\C[C@@H](CC(=O)N[C@@H](CO)Cc2ccccc2)C(=O)N2CCC[C@@H]2COC1=O	none (no result: LYPLA1 inh, Fam108B inh, PME-1 inh, GSTO1 counter, LYPLA2 inh)
COc1ccc(C(=O)c2nccc3cc(OC)c(OC)cc23)cc1OC	LYPLA2 inh 26.3, PAD4 FP inh 60.5 (no result: Fam108B inh, GSTO1 counter) | LYPLA2 conf inactive | PAD4 FP conf 25.1
CN(C)c1ccc(-c2noc(C3CCN(S(=O)(=O)c4ccc(C(=O)O)cc4)CC3)n2)cc1	LYPLA2 inh 30 | LYPLA2 conf 29
Cc1nc2sc(C(c3ccco3)N3CCN(c4ccccc4F)CC3)c(O)n2n1 (centres undefined)	none
CCCC[n+]1ccn(-c2nc3ccccc3nc2[N-]S(=O)(=O)c2ccc(Br)cc2)c1	none
Nc1nnc(SCC(=O)c2ccc([N+](=O)[O-])cc2)s1	LYPLA2 inh 29 | LYPLA2 conf inactive
O=C(CN(Cc1ccc(Br)cc1)S(=O)(=O)c1ccccc1)NCC1CCCO1 (centres undefined)	none
CCN(CC)CCN1C(=O)c2ccccc2NC1c1ccc(Br)cc1 (centres undefined)	LYPLA2 inh 28 | LYPLA2 conf inactive
O=C(O)c1ccc(N=Cc2nc(-c3ccco3)oc2O)cc1	LYPLA2 inh 31 | LYPLA2 conf 37
COc1cccc(-c2cc(C(=O)Nc3c(C)nn(Cc4ccccc4C)c3C)no2)c1	LYPLA2 inh 44.9 | LYPLA2 conf 47.7
O=C(Cn1cnc2ccccc2c1=O)c1ccc2ccccc2c1	LYPLA2 inh 27 | LYPLA2 conf inactive
O=C(Nc1ccc2[nH]c(=S)sc2c1)c1ccccc1	none
Cn1c2ccccc2c2cc(/C=N/NC(=O)c3ccccc3F)ccc21	none
CC(CCC(C)C)=NNC(=S)Nc1cc(S(=O)(=O)N2CCOCC2)ccc1N1CCOCC1	none (no result: LYPLA1 inh, Fam108B inh, PME-1 inh, GSTO1 counter, LYPLA2 inh, PAD4 FP inh) | LYPLA2 gel ABPP 60
O=C(c1cc(COc2ccc(F)cc2Cl)on1)N1CCC(c2ccncc2)CC1	LYPLA2 inh 33 | LYPLA2 conf 30
O=C(CN1CCN(C/C=C/c2ccccc2)CC1)Nc1cc([N+](=O)[O-])ccc1Cl	LYPLA1 inh 22, LYPLA2 inh 31 | LYPLA2 conf 29
CC(=O)c1ccc(N2CCN(C(=O)/C=C/c3ccc4ccccc4n3)CC2)cc1	LYPLA2 inh 33 | LYPLA2 conf 39
CC1CN(CCCCOc2ccc(Cl)c3ccccc23)CC(C)O1 (centres undefined)	none
COc1ccc(N2CCN(C(=O)c3ccc(N(C)S(=O)(=O)c4ccc(C)cc4)cc3)CC2)cc1	LYPLA2 inh 50 | LYPLA2 conf 55 | LYPLA2 gel ABPP inactive
CC1CCCC(C)N1CC(O)COCc1ccccc1F (centres undefined)	none
Cc1ccc(OCC(=O)NCc2ccccc2)c([N+](=O)[O-])n1	LYPLA2 inh 54 | LYPLA2 conf inactive
CC1=NN(c2ccccc2)C(=O)/C1=C\c1cn(-c2ccccc2)nc1C	none
Cc1ccc(C)c(S(=O)(=O)NCc2ccc(C(=O)N3CCC(Cc4ccccc4)CC3)cc2)c1	LYPLA2 inh 45 | LYPLA2 conf 47
Cc1ccc(C)c(NC(=O)CN(C)C(=O)c2ccc(S(=O)(=O)N3CCCCCC3)cc2)c1	none (no result: Fam108B inh, GSTO1 counter)
